In the supplement of paper PMC10849652:
Targets with a hit are over-represented here; the source holds about 8,800 in all. About 0.5% of all pairs of compound and target were hits. Values without a mark were called inactive.

Experiments:
Experiment in all cases: log2 fold change, soluble protein after heating vs DMSO (PISA); higher = thermal stabilisation; K562 lysate, 10 uM; active = over 0.2 and 3.5 SD of the protein, either way, in both replicates (recomputed)
alvocidib = compound: CN1CC[C@H](c2c(O)cc(O)c3c(=O)cc(-c4ccccc4Cl)oc23)[C@H](O)C1 [alvocidib]
Outline: (§1)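 Dounce homogenisation of K562 pellets in PBS pH 7.4 with 1 mM MgCl2 produced a crude extract, used at 1 mg/mL protein. Exposure to 10 μM compound lasted 30 min, and aliquots were then heated for 3 min across 48°C-58°C, pooled and brought to 0.5% NP-40 at 4°C. The supernatant after 21,000xg for 90 min was quantified by TMTpro 16plex LC-MS/MS with channel sums equalised. Duplicate values are given as log-two fold change in thermal stability relative to solvent controls.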

Tubastatin A = compound: CN1CCc2c(c3ccccc3n2Cc2ccc(C(=O)NO)cc2)C1 [Tubastatin A]
Outline: as §1

[1] = compound: CNC(=O)C1=CC=CC=C1NC2=NC(=NC=C2Cl)NC3=C(C=C(C=C3)N4CCOCC4)OC
Outline: as §1

defactinib = compound: CNC(=O)c1ccc(Nc2ncc(C(F)(F)F)c(NCc3nccnc3N(C)S(C)(=O)=O)n2)cc1 [defactinib]
Outline: as §1

[2] = compound: CNc1nc(-c2ccc3c(N)n[nH]c3c2)cc(N2C[C@@H](C(=O)NC3CCCCC3)CC[C@H]2C)n1
Outline: as §1

encorafenib = compound: COC(=O)N[C@@H](C)CNc1nccc(-c2cn(C(C)C)nc2-c2cc(Cl)cc(NS(C)(=O)=O)c2F)n1 [encorafenib]
Outline: as §1

[3] = compound: COC(=O)[C@H](CCSC)NC(=O)C1=C(C=C(C=C1)NC[C@H](CS)N)C2=CC=CC=C2
Outline: as §1

alisertib = compound: COc1cc(Nc2ncc3c(n2)-c2ccc(Cl)cc2C(c2c(F)cccc2OC)=NC3)ccc1C(=O)O [alisertib]
Outline: as §1

[4] = compound: COc1cc2nc(-c3cc(F)ccc3O)nc(N[C@@H]3CNC[C@H]3C(C)(C)O)c2cc1OC
Outline: as §1

gefitinib = compound: COc1cc2ncnc(Nc3ccc(F)c(Cl)c3)c2cc1OCCCN1CCOCC1 [gefitinib]
Outline: as §1

lapatinib = compound: CS(=O)(=O)CCNCc1ccc(-c2ccc3ncnc(Nc4ccc(OCc5cccc(F)c5)c(Cl)c4)c3c2)o1 [lapatinib]
Outline: as §1

pictilisib = compound: CS(=O)(=O)N1CCN(Cc2cc3nc(-c4cccc5[nH]ncc45)nc(N4CCOCC4)c3s2)CC1 [pictilisib]
Outline: as §1

crizotinib = compound: C[C@@H](Oc1cc(-c2cnn(C3CCNCC3)c2)cnc1N)c1c(Cl)ccc(F)c1Cl [crizotinib]
Outline: as §1

[5] = compound: C[C@H](C1=CC=C(C=C1)C(=O)NC2=C3C=CNC3=NC=C2)N
Outline: as §1

duvelisib = compound: C[C@H](Nc1ncnc2nc[nH]c12)c1cc2cccc(Cl)c2c(=O)n1-c1ccccc1 [duvelisib]
Outline: as §1

gandotinib = compound: Cc1cc(Nc2cc(CN3CCOCC3)c3nc(C)c(Cc4ccc(Cl)cc4F)n3n2)n[nH]1 [gandotinib]
Outline: as §1

tozasertib = compound: Cc1cc(Nc2cc(N3CCN(C)CC3)nc(Sc3ccc(NC(=O)C4CC4)cc3)n2)n[nH]1 [tozasertib]
Outline: as §1

doramapimod = compound: Cc1ccc(-n2nc(C(C)(C)C)cc2NC(=O)Nc2ccc(OCCN3CCOCC3)c3ccccc23)cc1 [doramapimod]
Outline: as §1

bafetinib = compound: Cc1ccc(NC(=O)c2ccc(CN3CC[C@H](N(C)C)C3)c(C(F)(F)F)c2)cc1Nc1nccc(-c2cncnc2)n1 [bafetinib]
Outline: as §1

[6] = compound: Cc1cccc(CC(=O)N2CCc3c2ccc(-c2cn(C)c4ncnc(N)c24)c3F)n1
Outline: as §1

Chain of UniProt P35249 (P35249 whole entry, looked up): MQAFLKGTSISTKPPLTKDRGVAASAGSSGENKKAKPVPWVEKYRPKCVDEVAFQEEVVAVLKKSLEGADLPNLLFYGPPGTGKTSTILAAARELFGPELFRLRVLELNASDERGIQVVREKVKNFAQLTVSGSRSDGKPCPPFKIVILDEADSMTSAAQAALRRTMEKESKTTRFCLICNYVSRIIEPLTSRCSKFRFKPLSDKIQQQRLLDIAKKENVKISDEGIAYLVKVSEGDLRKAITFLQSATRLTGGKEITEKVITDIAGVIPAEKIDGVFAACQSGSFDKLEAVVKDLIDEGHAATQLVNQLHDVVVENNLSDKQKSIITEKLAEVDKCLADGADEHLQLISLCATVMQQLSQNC
Chain of UniProt Q13530 (Q13530 whole entry, looked up): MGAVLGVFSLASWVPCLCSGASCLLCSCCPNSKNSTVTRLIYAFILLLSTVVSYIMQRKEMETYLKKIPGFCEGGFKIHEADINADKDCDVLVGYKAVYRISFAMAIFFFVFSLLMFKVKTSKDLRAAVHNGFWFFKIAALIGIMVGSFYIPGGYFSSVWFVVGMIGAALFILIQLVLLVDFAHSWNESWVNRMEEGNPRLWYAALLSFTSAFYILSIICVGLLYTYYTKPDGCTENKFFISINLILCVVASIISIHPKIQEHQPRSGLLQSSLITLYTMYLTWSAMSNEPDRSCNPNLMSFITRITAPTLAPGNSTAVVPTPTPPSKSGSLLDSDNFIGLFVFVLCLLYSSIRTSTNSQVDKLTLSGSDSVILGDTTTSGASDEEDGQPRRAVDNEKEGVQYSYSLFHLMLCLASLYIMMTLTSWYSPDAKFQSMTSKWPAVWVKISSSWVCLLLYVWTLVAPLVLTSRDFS
Chain of UniProt P38159 (P38159 whole entry, looked up): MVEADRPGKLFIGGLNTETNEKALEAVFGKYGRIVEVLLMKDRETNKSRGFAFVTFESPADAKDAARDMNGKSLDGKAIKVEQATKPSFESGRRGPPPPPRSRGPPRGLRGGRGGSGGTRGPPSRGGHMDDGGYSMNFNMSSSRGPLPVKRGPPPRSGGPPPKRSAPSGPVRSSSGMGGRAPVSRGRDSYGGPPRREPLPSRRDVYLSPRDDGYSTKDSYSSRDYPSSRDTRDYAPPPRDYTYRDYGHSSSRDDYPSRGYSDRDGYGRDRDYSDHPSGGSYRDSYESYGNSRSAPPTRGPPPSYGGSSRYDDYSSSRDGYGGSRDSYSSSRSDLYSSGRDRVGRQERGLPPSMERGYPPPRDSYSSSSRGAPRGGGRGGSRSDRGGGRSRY
Chain of UniProt P53805 (P53805 whole entry, looked up): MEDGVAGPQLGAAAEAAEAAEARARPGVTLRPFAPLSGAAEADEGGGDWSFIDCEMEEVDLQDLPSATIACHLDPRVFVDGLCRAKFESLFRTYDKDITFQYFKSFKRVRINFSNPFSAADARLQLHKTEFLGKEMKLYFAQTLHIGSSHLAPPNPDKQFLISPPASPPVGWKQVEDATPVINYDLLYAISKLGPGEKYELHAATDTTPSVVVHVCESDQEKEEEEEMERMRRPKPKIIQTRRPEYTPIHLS
Chain of UniProt Q96HR9 (Q96HR9 whole entry, looked up): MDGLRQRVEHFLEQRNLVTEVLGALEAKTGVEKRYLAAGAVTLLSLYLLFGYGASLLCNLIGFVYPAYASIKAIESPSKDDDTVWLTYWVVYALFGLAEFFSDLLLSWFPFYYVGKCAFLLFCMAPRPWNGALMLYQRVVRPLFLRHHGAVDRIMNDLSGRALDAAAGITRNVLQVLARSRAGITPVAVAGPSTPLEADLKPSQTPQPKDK
Chain of UniProt Q7L523 (Q7L523 whole entry, looked up): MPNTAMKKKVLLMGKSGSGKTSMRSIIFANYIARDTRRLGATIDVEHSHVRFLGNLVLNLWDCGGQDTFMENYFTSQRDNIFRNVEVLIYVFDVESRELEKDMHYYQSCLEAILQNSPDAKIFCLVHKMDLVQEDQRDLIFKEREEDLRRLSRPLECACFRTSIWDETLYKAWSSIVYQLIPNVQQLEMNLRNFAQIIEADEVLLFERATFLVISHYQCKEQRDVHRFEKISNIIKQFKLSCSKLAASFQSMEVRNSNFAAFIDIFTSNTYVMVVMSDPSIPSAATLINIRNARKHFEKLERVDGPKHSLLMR
Chain of UniProt Q9Y3Z3 (Q9Y3Z3 whole entry, looked up): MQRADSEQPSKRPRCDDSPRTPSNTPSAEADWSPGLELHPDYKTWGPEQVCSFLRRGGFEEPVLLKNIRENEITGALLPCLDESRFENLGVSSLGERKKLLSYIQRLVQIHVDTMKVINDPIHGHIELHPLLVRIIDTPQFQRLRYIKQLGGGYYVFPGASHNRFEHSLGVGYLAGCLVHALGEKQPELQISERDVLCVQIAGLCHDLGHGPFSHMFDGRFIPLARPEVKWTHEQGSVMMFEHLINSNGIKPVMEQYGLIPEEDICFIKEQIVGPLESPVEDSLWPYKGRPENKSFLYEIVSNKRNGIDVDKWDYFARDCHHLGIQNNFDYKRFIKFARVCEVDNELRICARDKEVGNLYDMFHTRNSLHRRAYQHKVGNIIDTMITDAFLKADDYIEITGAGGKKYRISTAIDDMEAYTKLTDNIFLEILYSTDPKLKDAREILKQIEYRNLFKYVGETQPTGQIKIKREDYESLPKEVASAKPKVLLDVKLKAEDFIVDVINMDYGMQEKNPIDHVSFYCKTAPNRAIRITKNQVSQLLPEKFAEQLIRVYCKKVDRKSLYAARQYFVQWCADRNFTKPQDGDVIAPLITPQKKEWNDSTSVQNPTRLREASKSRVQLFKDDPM
Chain of UniProt P60059 (P60059 whole entry, looked up): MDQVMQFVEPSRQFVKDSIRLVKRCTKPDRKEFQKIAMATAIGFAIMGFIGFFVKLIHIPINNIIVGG

| Target | log2 fold change (alvocidib) | log2 fold change (Tubastatin A) | log2 fold change [1] | log2 fold change (defactinib) | log2 fold change [2] | log2 fold change (encorafenib) | log2 fold change [3] | log2 fold change (alisertib) | log2 fold change [4] | log2 fold change (gefitinib) | log2 fold change (lapatinib) | log2 fold change (pictilisib) | log2 fold change (crizotinib) | log2 fold change [5] | log2 fold change (duvelisib) | log2 fold change (gandotinib) | log2 fold change (tozasertib) | log2 fold change (doramapimod) | log2 fold change (bafetinib) | log2 fold change [6] |
| --- | --- | --- | --- | --- | --- | --- | --- | --- | --- | --- | --- | --- | --- | --- | --- | --- | --- | --- | --- | --- |
| SEC61G (UniProt P60059) | -0.107 | 0.063 | 0.09 | 0.045 | 0.137 | -0.02 | 0.067 | 0.053 | 0.009 | 0.036 | -0.094 | 0.139 | 0.209 | -0.331 | 0.105 | 0.46 (active) | -0.168 | 0.098 | -0.192 | 0.338 |
| RFC4 (UniProt P35249) | -0.018 | -0.119 | 0.018 | 0.009 | -0.043 | 0.018 | 0.088 | 0.022 | 0.003 | -0.006 | -0.01 | -0.004 | -0.027 | -0.065 | 0.01 | -0.028 | -0.027 | 0.035 | -0.018 | 0.041 |
| REEP6 (UniProt Q96HR9) | -0.089 | 0.045 | 0.02 | 0.056 | -0.013 | 0.076 | -0.025 | 0.032 | -0.036 | -0.175 | 0.066 | 0.047 | -0.04 | -0.269 | -0.006 | 0.056 | 0.097 | 0.052 | -0.031 | 0.078 |
| RBMX (UniProt P38159) | -0.003 | -0.03 | -0.042 | 0.023 | -0.022 | 0.021 | -0.068 | 0.002 | 0.013 | 0.023 | 0.002 | 0.012 | 0.022 | 0.011 | 0.033 | -0.003 | 0.013 | 0.008 | 0.068 | 0.022 |
| SERINC3 (UniProt Q13530) | -0.074 | -0.008 | 0.057 | -0.091 | 0.065 | 0.023 | -0.109 | -0.047 | 0.055 | 0.014 | -0.052 | -0.028 | -0.07 | -0.38 (active) | -0.001 | 0.16 | -0.012 | 0.03 | -0.014 | 0.075 |
| RRAGA (UniProt Q7L523) | -0.122 | -0.687 (active) | -0.053 | -0.044 | -0.045 | -0.032 | -0.022 | -0.161 | 0.017 | 0.04 | 0 | -0.06 | -0.084 | 0.075 | 0.063 | -0.035 | -0.033 | -0.058 | -0.018 | -0.02 |
| RCAN1 (UniProt P53805) | -0.003 | -0.118 | 0.052 | 0.006 | 0.079 | 0.065 | 0.035 | -0.02 | 0.019 | -0.038 | -0.017 | -0.048 | -0.127 | -0.088 | -0.012 | 0.041 | 0.017 | -0.039 | 0.123 | -0.03 |
| SAMHD1 (UniProt Q9Y3Z3) | -0.019 | -0.072 | 0.041 | -0.021 | -0.015 | 0 | 0.099 | -0.013 | 0.02 | 0.044 | 0.02 | -0.071 | -0.033 | -0.038 | 0.013 | -0.029 | 0.032 | -0.005 | -0.071 | 0.028 |
